The nature of assay [1]: yeast TOR pathway RPL19A-GFP modulators, primary screen, cell-based, S. cerevisiae, multiplex flow cytometry (AID 1862; in the data active = percent of DMSO control GFP below about 86%;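 also: lower values mimic rapamycin by blocking the RPL19A rise seen in DMSO cells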). As to conditions: S. cerevisiae RPL19A-GFP strain, flow cytometry fluorescence, 3 h; at 10 µM; stronger effect = lower value. On the technique in general: A flow cytometer gives signals particle by particle.
Assay [2] is described as follows: modulators of MEP2-GFP levels in yeast, primary screen, S. cerevisiae, multiplex flow cytometry (AID 1867;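 active = GFP response, as percent of the DMSO control, above the screen-wide mean plus 3 SD, about 139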;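 also: median GFP channel fluorescence of barcode-gated MEP2-GFP cells measured by flow cytometry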). As to conditions: S. cerevisiae MEP2-GFP strain, 3 h, at 10 µM, stronger effect = higher value, 100% means same as DMSO wells.
Assay [3] is described as follows: modulators of CIT2-GFP expression in yeast, primary screen, S. cerevisiae, GFP fusion, multiplex flow cytometry (AID 1870).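 Also: barcoded CIT2-GFP strain pooled with four other GFP strains with rapamycin as positive control; median GFP fluorescence per well over plate mean of DMSO wells so 100% = DMSO.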 The following applies: 3 h, at 10 µM, stronger effect = higher value.
Assay [4] can be described thus: modulators of LAP4-GFP expression in yeast, primary screen, S. cerevisiae, multiplex flow cytometry (AID 1873;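 active = GFP signal, as percent of the solvent control, above the screen mean plus 3 SD, about 149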). The following applies: 3 h, at 10 µM, stronger effect = higher value.
The nature of assay [5]: modulators of AGP1-GFP expression in yeast TOR pathway, primary screen, cell-based, multiplex flow cytometry, S. cerevisiae (AID 1887;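 active = GFP signal above the screen-wide mean plus 3 SD, that is over about 124.5% of the solvent control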;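 also: AGP1-GFP fusion strain of S. cerevisiae within a five-strain barcoded multiplex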). As to conditions: 3 h, at 10 µM, stronger effect = higher value.
Assay [6] is described as follows: inhibitors of CD8+ T cell-vesicle binding, pilot screen, LFA-1/ICAM-1 modulator project, MLPCN validation set, flow cytometry (AID 2523;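 active = response below a set limit, under 55% cells CD8-positive and vesicle-bound, and CD8 cells' 90th-percentile brightness under 279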;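 as to vesicle binding response: mean PE anti-B7-1 fluorescence of CD8+ cells relative to row control; 100% = QL9-loaded vesicles with DMSO vehicle in the same plate row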). As to conditions: 2C mouse CD8+ T cells, at 7 µM, stronger effect = lower value; double positive events: measured here: CD8+/vesicle+ event percentage.
Assay [7] deals with Integrin beta-1 (Homo sapiens) + Integrin alpha-4 (Homo sapiens) (UniProt P13612+P05556). The assay can be described thus: inhibition of HUTS-21 binding to VLA-4, pilot screen, VLA-4 allosteric modulator project, U937 cells, HUTS-21 mAb, flow cytometry, validation set (AID 2674;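 active = inhibition above 50%, about 3 SD of the validation set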;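 also: antibody binding induced by the VLA-4 ligand LDV present at three times its Kd; 0% = LDV ligand with antibody and no compound and 100% = antibody without LDV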). As to conditions: HUTS-21 LIBS mAb binding, at 6.7 µM, stronger effect = higher value, binding induced by LDV ligand.
Sequence of Integrin beta-1 (Homo sapiens) + Integrin alpha-4 (Homo sapiens) (P05556 whole entry, looked up): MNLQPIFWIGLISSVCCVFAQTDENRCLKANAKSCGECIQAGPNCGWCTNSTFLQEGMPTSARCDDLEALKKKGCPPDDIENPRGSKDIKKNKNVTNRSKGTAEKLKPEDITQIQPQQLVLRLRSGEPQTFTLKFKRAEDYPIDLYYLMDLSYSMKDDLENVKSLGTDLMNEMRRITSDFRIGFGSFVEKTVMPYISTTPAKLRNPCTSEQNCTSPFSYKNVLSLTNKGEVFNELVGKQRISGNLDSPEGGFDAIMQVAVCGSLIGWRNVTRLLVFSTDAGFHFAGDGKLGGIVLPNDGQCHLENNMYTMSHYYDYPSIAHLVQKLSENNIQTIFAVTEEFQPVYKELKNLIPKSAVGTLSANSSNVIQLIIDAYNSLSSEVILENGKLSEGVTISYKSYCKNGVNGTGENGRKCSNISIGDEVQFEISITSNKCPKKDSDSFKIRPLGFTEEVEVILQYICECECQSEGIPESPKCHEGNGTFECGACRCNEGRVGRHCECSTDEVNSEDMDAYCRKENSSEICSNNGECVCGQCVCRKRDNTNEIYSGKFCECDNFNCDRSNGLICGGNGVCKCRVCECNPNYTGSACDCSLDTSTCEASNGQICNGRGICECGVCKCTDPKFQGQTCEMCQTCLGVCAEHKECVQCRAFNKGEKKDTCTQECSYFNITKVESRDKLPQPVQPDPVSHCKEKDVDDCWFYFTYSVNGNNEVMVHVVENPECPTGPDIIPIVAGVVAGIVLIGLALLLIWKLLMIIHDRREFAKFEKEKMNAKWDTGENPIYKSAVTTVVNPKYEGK
Sequence of Integrin beta-1 (Homo sapiens) + Integrin alpha-4 (Homo sapiens) (P13612 whole entry, looked up): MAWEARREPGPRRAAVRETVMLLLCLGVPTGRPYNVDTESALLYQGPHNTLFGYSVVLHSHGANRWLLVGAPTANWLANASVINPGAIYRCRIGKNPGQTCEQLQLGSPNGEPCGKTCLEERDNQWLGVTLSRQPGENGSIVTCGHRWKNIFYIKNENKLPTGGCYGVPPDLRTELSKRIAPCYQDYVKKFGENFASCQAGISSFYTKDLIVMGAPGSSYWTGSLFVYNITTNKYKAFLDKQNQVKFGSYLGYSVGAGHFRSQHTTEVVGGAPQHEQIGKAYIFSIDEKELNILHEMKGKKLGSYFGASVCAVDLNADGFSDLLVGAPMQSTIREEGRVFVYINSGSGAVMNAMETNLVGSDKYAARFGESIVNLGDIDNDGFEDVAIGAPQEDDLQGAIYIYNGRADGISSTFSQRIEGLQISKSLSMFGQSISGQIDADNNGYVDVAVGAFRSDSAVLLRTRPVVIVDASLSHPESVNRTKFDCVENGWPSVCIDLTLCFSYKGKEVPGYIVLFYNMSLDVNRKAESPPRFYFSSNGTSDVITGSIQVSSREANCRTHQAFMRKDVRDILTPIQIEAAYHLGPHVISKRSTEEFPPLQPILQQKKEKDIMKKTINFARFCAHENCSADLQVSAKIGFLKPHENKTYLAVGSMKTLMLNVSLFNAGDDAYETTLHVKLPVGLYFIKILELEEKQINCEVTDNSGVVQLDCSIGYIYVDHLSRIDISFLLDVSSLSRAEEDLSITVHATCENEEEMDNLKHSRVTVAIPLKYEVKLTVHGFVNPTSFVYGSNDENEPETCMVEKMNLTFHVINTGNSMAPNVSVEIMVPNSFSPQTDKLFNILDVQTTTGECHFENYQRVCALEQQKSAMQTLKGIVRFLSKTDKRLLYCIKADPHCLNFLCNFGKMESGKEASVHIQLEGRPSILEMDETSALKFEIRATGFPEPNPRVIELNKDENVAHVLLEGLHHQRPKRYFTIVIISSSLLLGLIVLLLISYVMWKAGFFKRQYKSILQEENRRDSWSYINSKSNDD

A short description of assay [8]: superoxide lowering in aged yeast cells, pilot screen, validation compound set (AID 2706;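 active = superoxide response below 65% of plate, a cut near 3 SD across the whole screen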;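 also: yeast exposed to compound for one week at 30 degrees C before staining; 100% = mean of all compound wells on the same plate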). The following applies: S. cerevisiae aging, superoxide DHE fluorescence; at 10 µM; stronger effect = lower value.
For assay [9], the target named is Beta-adrenergic receptor kinase 1 (Homo sapiens) (UniProt P25098). The assay can be described thus: GRK2 binders displacing RNA aptamer, biochemical, validation, human GRK2, bead flow cytometry (AID 488806;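 active = aptamer binding inhibition above 30%, about 3 SD of noise from non-fluorescent compounds; inactive = inhibition at or below 30%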). As to conditions: bead-bound GRK2, FAM-aptamer displacement, at 10 µM, stronger effect = higher value.
Sequence of Beta-adrenergic receptor kinase 1 (Homo sapiens) (P25098 whole entry, looked up): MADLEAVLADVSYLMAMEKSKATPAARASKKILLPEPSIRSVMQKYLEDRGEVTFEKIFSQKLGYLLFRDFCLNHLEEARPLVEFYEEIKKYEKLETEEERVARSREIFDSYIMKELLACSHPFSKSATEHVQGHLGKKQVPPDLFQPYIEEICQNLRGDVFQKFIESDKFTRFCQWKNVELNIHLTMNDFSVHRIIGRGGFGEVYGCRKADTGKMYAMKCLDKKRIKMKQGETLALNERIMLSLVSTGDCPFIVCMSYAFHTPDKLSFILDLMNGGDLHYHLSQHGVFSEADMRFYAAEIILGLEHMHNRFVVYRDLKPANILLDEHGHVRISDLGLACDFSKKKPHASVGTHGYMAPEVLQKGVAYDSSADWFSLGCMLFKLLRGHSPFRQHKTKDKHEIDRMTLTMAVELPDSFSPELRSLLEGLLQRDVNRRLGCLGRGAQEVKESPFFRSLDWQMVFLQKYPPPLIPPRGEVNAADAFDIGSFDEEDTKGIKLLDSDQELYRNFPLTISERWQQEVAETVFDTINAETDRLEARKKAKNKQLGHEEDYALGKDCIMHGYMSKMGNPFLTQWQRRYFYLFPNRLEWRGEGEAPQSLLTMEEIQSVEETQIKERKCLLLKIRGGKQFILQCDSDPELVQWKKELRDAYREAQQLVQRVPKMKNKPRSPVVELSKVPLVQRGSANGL
The target of assay [10] is Beta-2 adrenergic receptor (Homo sapiens) (UniProt P07550). The assay can be described thus: beta2AR agonists driving receptor internalization, pilot screen, cell-based, FAP fluorogen, flow cytometry, validation set (AID 504459;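 active = percent response above 42, roughly 3 SD of non-fluorescent test compounds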;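 also: agonist-driven loss of surface beta2AR via internalization measured by FAP dye flow cytometry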). As to conditions: Am2.2-beta2AR cells, FAP surface receptor flow cytometry; at 10 µM; stronger effect = higher value.
Sequence of Beta-2 adrenergic receptor (Homo sapiens) (P07550 whole entry, looked up): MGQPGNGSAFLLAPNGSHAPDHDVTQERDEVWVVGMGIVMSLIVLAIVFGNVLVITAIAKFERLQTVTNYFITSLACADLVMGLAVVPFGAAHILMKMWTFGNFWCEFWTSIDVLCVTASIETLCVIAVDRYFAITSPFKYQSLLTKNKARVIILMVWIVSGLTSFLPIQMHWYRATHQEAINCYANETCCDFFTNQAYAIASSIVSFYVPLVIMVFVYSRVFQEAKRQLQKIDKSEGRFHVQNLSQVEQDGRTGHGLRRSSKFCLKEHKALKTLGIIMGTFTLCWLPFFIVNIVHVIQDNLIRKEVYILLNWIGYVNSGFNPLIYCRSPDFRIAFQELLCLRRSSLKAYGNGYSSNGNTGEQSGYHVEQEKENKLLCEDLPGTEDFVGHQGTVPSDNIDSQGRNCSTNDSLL
For assay [11], the target named is AP-2 complex subunit beta (Homo sapiens) (UniProt P63010). The assay can be described thus: inhibitors of arrestin peptide binding to AP2, pilot screen, biochemical, validation set, GST-AP2 beads, flow cytometry (AID 504541;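 active = inhibition above 54%, about 3 SD of non-fluorescent compounds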;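 also: AP2 carries R879A mutation and is captured from E. coli lysate; bead-bound FITC arrestin peptide fluorescence measuring arrestin peptide binding to AP2; 0% = DMSO wells and 100% = excess unlabeled arrestin peptide control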). The following applies: FITC arrestin peptide, at 10 µM, stronger effect = higher value, AP2 beta2 appendage fragment, R879A mutant.
Sequence of AP-2 complex subunit beta (Homo sapiens) (P63010 whole entry, looked up, the tested form may be a part, one chain of several): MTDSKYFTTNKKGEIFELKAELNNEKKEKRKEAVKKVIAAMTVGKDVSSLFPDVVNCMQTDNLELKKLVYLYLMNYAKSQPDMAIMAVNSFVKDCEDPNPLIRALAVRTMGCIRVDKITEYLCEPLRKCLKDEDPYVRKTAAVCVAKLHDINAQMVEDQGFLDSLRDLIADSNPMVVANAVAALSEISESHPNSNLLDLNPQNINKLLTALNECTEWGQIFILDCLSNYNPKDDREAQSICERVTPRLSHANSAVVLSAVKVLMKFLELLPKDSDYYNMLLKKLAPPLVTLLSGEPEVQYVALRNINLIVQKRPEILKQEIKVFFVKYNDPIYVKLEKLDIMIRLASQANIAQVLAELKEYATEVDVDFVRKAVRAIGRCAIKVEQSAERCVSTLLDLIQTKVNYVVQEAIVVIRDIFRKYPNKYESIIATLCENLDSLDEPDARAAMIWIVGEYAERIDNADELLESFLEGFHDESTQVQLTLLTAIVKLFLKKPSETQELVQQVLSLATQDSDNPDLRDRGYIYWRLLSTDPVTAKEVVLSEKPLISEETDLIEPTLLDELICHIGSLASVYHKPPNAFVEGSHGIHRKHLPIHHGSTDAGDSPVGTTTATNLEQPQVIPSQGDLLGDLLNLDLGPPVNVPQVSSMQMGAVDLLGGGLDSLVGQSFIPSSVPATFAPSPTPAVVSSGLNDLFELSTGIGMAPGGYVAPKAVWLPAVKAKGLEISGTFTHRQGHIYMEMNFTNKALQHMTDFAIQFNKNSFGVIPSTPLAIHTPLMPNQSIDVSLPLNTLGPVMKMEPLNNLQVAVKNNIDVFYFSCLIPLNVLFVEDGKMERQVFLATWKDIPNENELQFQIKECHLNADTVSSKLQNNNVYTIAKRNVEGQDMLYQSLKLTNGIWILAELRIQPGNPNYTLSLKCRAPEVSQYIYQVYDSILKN
Assay [12] can be described thus: yeast V-ATPase proton transport modulators, S. cerevisiae, pHLuorin, HTS validation (AID 504600; in the data active = response above about 15%;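 also: plate controls were DMSO for no effect and reference compound for full effect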). The following applies: S. cerevisiae pHLuorin cytosolic pH, at 10 µM, stronger effect = higher value.
In assay [13] the test system is anti-desmoglein-3 scFv antibody binding to human DSG3. The assay can be described thus: inhibitors of anti-DSG3 scFv binding to DSG3, pilot screen, biochemical, validation compound set, bead-based, flow cytometry (AID 588368;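 active = binding below the plate cutoff, the plate median minus 3 SD, with a reading above zero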;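 also: signal is the median channel fluorescence of bead-bound GFP antibody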). The following applies: Protein G beads, DSG3-Fc, scFv-GFP binding, at 10 µM, stronger effect = lower value.
The nature of assay [14]: inhibitors of fungal efflux pumps CDR1, CDR2, MDR1, pilot screen, validation compound set, multiplex, phenotypic (AID 588506;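 active = efflux inhibition above 0.42, the validation set average plus 4 SD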;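 also: Nile Red retained in cells so higher fluorescence means more efflux inhibition; 0 = negative control wells and 1 = enniatin B 25 µM full block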). The following applies: S. cerevisiae pump-expressing triplex, Nile Red efflux flow cytometry; at 10 µM; stronger effect = higher value; the pumps come from Candida albicans.
Assay [15] has as its target ATP-binding cassette sub-family B member 6 (Homo sapiens) (UniProt Q9NP58). The assay can be described thus: ABCB6 transporter inhibitors, pilot screen, K562-ABCB6 cells, flow cytometry, validation set (AID 588550;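 active = inhibition above the screen-wide mean plus 3 SD, about 51%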;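 also: 0% = DMSO wells and 100% = benzethonium chloride 70 µM positive control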). The following applies: K562-ABCB6 porphyrin accumulation, 1 h, at 10 µM, stronger effect = higher value.
Assay [16] can be described thus: promoters of myeloid differentiation in arrested cells, primary screen, cell-based, GFP/MAC1 double positive, flow cytometry, validation set (AID 588685;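 active = differentiation response of at least 50%, scaled between solvent and reference control, from cells with both markers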;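 also: compound exposure lasts four days before antibody staining and flow analysis; 0% = DMSO wells and 100% = 5 µM fulvestrant positive control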). The following applies: ER-HoxA9 marrow cells, stronger effect = higher value, normalized: vehicle 0, fulvestrant 100.

Records with an inconclusive call do not appear. Activity calls are given as the source filed them.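 The calls were made as follows, unless noted: active = percent response above a set limit, the screen-wide mean plus 3 SD (cut at about 130% in these data); inactive = the rest.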

Sequence of ATP-binding cassette sub-family B member 6 (Homo sapiens) (Q9NP58 whole entry, looked up): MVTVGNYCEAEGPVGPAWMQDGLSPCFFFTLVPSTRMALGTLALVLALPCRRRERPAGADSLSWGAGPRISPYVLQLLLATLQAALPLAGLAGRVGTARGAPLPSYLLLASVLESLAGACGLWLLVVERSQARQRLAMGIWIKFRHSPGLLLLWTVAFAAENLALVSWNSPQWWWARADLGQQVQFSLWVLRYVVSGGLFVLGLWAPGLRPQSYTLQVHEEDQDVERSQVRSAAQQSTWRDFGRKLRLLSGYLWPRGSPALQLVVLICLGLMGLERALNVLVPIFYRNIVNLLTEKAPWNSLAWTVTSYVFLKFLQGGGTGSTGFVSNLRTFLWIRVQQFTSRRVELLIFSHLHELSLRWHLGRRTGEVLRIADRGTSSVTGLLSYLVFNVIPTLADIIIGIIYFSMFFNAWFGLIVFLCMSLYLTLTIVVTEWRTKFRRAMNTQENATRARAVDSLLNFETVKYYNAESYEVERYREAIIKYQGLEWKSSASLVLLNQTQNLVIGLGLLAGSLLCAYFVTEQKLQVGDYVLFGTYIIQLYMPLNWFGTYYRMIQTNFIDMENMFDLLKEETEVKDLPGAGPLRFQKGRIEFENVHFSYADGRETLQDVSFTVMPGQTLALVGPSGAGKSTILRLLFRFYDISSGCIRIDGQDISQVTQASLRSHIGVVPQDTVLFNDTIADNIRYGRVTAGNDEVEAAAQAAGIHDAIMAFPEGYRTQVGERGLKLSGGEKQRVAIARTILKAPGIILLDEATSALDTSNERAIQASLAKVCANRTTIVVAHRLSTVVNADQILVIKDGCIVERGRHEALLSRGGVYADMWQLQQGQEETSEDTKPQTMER

Regarding `CN1C(C(=O)Nc2ccccn2)=C(O)c2sccc2S1(=O)=O`, in assay [1], the percent of DMSO control GFP is 102% (inactive). Besides, the GFP response vs DMSO in assay [2] was 97.7% (inactive); in assay [4], 93.7% (inactive). Also, the percent response of DMSO control in assay [3] was 105% (inactive). In addition, the GFP response, % of DMSO in assay [5] is 102% (inactive). The compound also had a double positive events in assay [6] of 63.2%. The vesicle binding response in [6] is 168% (inactive). In addition, the results for the inhibition in assay [7], in [11] and in assay [15] were -2.43% (inactive), 6.73% (inactive) and 9% (inactive), respectively. Further, the superoxide response (% of plate) in assay [8] was 113% (inactive). In addition, the aptamer binding inhibition in assay [9] is -6% (inactive). Besides, the response in [10] is 4.21% (inactive); in assay [12], 4.48% (inactive). Also, the binding (% of control) in [13] was 96% (inactive). In assay [14], the efflux inhibition (fraction of control) is 0.035 (inactive). Further, the differentiation response in [16] is 4.2% (inactive).
On to `COc1ccc(CCN2CNc3c(c(=O)n(C)c(=O)n3C)C2)cc1OC`, for which, in [1], the percent of DMSO control GFP is 99.8% (inactive). Besides, the GFP response vs DMSO in assay [2] was 103% (inactive); in assay [4], 118% (inactive). The percent response of DMSO control in assay [3] was 102% (inactive). For the same compound, in [5], the GFP response, % of DMSO is 116% (inactive). Besides, the double positive events in assay [6] is 60.5%. In [6], the vesicle binding response was 214% (inactive). Further, the inhibition is -1.97% (inactive) in [7], -4.43% (inactive) in [11] and -5% (inactive) in assay [15]. In [8], the superoxide response (% of plate) was 93.5% (inactive). The aptamer binding inhibition in assay [9] was -4% (inactive). Moreover, the response in [10] is -3.69% (inactive); in [12], -9.61% (inactive). Further, in [13], the binding (% of control) is 99.7% (inactive). For the same compound, the efflux inhibition (fraction of control) in [14] is 0.04 (inactive). The differentiation response in [16] was -4% (inactive).
`CCN(CC)CCNC(=O)c1ccc(N)cc1`: in [1], the percent of DMSO control GFP is 99.6% (inactive). For the same compound, the GFP response vs DMSO in [2] was 106% (inactive); in assay [4], 89.4% (inactive). In assay [3], the percent response of DMSO control is 91.9% (inactive). The GFP response, % of DMSO in [5] was 94.6% (inactive). Also, the double positive events in assay [6] came out at 63.2%. Moreover, the vesicle binding response in assay [6] was 1180% (inactive). In addition, the inhibition is -6.68% (inactive) in assay [7], -0.67% (inactive) in assay [11] and 21% (inactive) in assay [15]. The superoxide response (% of plate) in [8] is 94.8% (inactive). In addition, the aptamer binding inhibition in [9] was -2% (inactive). Also, the response is -4.02% (inactive) in assay [10] and 0.99% (inactive) in assay [12]. In assay [13], the binding (% of control) was 94.2% (inactive). Also, in assay [14], the efflux inhibition (fraction of control) was -0.14 (inactive). Moreover, the differentiation response in assay [16] was 6.11% (inactive).
Regarding `CC(C)(C)OC(=O)N1CC(O)CC1C(=O)OCC(=O)c1ccc(Cl)cc1` (stereo not given), in assay [1], the percent of DMSO control GFP is 105% (inactive). Also, the results for the GFP response vs DMSO in assay [2] and in assay [4] were 98.3% (inactive) and 90.7% (inactive), respectively. The percent response of DMSO control in assay [3] was 113% (inactive). The GFP response, % of DMSO in assay [5] was 105% (inactive). This compound registered a double positive events in [6] of 61.3%. Also, the vesicle binding response in assay [6] is 222% (inactive). For the same compound, the inhibition is 2.66% (inactive) in assay [7], -13.3% (inactive) in [11] and -6% (inactive) in [15]. Besides, the superoxide response (% of plate) in [8] was 105% (inactive). Also, the aptamer binding inhibition in [9] is 0% (inactive). In addition, the response was -16.2% (inactive) in assay [10] and 2.73% (inactive) in [12]. Besides, the binding (% of control) in assay [13] is 98.2% (inactive). In addition, the efflux inhibition (fraction of control) in [14] is 0.14 (inactive). For the same compound, the differentiation response in [16] was 8.06% (inactive).
Regarding `CN(C)CCCN1c2ccccc2Sc2ccccc21`, the percent of DMSO control GFP in assay [1] was 98.1% (inactive). Further, the GFP response vs DMSO was 102% (inactive) in assay [2] and 107% (inactive) in assay [4]. The percent response of DMSO control in assay [3] is 99.6% (inactive). Besides, the GFP response, % of DMSO in assay [5] was 120% (inactive). In addition, the double positive events in [6] is 61.4%. In [6], the vesicle binding response was 202% (inactive). For the same compound, the results for the inhibition in [7], in [11] and in assay [15] were 44% (inactive), 7.22% (inactive) and 8% (inactive), respectively. The superoxide response (% of plate) in assay [8] was 96.9% (inactive). Moreover, in assay [9], the aptamer binding inhibition is -3% (inactive). Further, the response in [10] is 0.87% (inactive); in [12] it was -5.2% (inactive). In assay [13], the binding (% of control) is 102% (inactive). Further, the efflux inhibition (fraction of control) in assay [14] was -0.09 (inactive). Also, the differentiation response in assay [16] is 23.6% (inactive).

By inhibition is commonly meant the relative decrease from the control value, in per cent.

For the origin of these results see PubChem BioAssay.
